Drawing on PubChem BioAssay (NCI), this text covers growth for 9 molecules.

What all share (assay): NCI-60 one-dose screen, 48 h (100 = growth as untreated, 0 = no growth, -100 = all killed)
What all share (settings): 10 µM unless noted

The test system of experiment [1] is NCI-H23 lung.
Experiment [2] deals with NCI-H226 lung.
Experiment [3] relates to NCI-H322M lung.
The subject of experiment [4] is HOP-62 NSCLC.
Experiment [5] concerns NCI-H460 lung.
The subject of experiment [6] is HOP-92 NSCLC.
Experiment [7] has as its system NCI-H522 lung.
Experiment [8] concerns A549/ATCC NSCLC.
Experiment [9] concerns 786-0 renal.
For experiment [10], the system named is DU-145 prostate.
The subject of experiment [11] is K-562 leukemia.
The subject of experiment [12] is MALME-3M melanoma.
Experiment [13] relates to MDA-MB-231 breast.
The test system of experiment [14] is RXF 393 renal.
Experiment [15] deals with SF-268 CNS.
The subject of experiment [16] is SF-295 CNS.
The subject of experiment [17] is SF-539 CNS.
The subject of experiment [18] is UACC-257 melanoma.
Experiment [19] has as its system M14 melanoma.

This is part of a sample that, as a whole, favours compounds with a hit. Of some 83,000 tested, about 20% had one in any assay.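 96-well plates, one dose, 48 hours. Percent growth reported; active if below 10.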 Values without a mark were called inactive. Active and inactive are the calls of the source.

With `CC(C)(C)N1CC(OC(N)=O)C1`, the growth in experiment [1] is 91.2%; in [2], 98.2%; in [3] it was 98.6%; in experiment [4], 100%; in experiment [5], 113%; in experiment [6] it was 96.2%. Besides, the growth was 114% in experiment [7]; 71.8% in experiment [8]; 96.4% in experiment [9]; 109% in [10]; 130% in [11]; 106% in [12]. Besides, the growth in [13] is 97.7%; in experiment [14], 29.1%; in [15], 109%; in [16], 113%; in [17], 98%; in experiment [18], 4.43% (active). Further, in experiment [19], the growth was 97.6%.
For the molecule `Cc1cc(-c2ccccc2)cc(SC#N)[n+]1[O-]`, the growth in [1] was 55.9%; in [2], 69.4%; in experiment [3] it was 50.5%; in experiment [4], 40.2%; in experiment [5], 19%; in [6], 82.2%. Further, the growth was 39.2% in experiment [7]; 33.7% in [8]; 41.1% in experiment [9]; 46.6% in [10]; 16% in experiment [11]; 59.3% in experiment [12]. The growth in [13] is 52.7%; in experiment [14], 49.6%; in [15] it was 43.3%; in [16], 23.2%; in [17], 43.5%; in experiment [18], 59.2%. In addition, in experiment [19], the growth was 19.3%.
`Clc1ccc2[nH]c3c(NCCCN4CCOCC4)ncnc3c2c1`: the growth in experiment [1] is 76.8%; in experiment [2], 86.1%; in experiment [3], 68.9%; in experiment [4] it was 83.5%; in experiment [5], 69.3%; in [6], 67.8%. For the same molecule, the growth in [7] was 90.3%; in experiment [8], 80.1%; in experiment [9] it was 80.3%; in [10], 87.3%; in experiment [11], 31.6%; in [12], 93.9%. The growth in experiment [13] was 56.7%; in experiment [14], 70.5%; in experiment [15], 99.6%; in experiment [16] it was 64.7%; in experiment [17], 95.4%; in experiment [18] it was 98.2%. For the same molecule, in [19], the growth was 73.8%.
With `O=C1C2=C(CCN(Cc3ccccc3)C2)N2CCN=C2N1Cc1ccc(C(F)(F)F)cc1`, the growth in [1] was 31%; in experiment [2], 25.9%; in [3], 37.8%; in experiment [4], 31%; in experiment [5] it was 14.7%; in experiment [6] it was 18.8%. Moreover, the growth in [7] is 19.9%; in experiment [8], 27.6%; in experiment [9], 48.8%; in [10] it was 33%; in [11] it was 29.4%; in [12], 30.4%. For the same molecule, the growth was -9.28% (active) in experiment [13]; 54% in experiment [14]; 39.2% in experiment [15]; -10.8% (active) in experiment [16]; 40.8% in experiment [17]; 15.5% in experiment [18]. Moreover, the growth in experiment [19] was 37.2%.
With `Oc1[nH]c2ccccc2c1/C=c1/cc2c(c(-c3ccc(F)cc3)n1)=Nc1ccccc1-2`, the growth in experiment [1] is -5.74% (active); in [2], 19.4%; in [3], 58.7%; in experiment [4], -47.3% (active); in experiment [5] it was -23.6% (active); in [6], -17.9% (active). The growth is -58% (active) in [7]; -33.7% (active) in [8]; -76.8% (active) in [9]; 9.34% (active) in [10]; 2.88% (active) in [11]; -54.5% (active) in experiment [12]. The growth in [13] was -4.54% (active); in [14], -57.1% (active); in [15], 15.4%; in [16], -19.1% (active); in [17], -65.6% (active); in [18], 20.9%. In addition, the growth in experiment [19] is -36.8% (active).
Turning to `CCNCCNc1cc(-c2ccc(C#N)cc2)c(C#N)c2nc3ccccc3n12`, the growth was 47.5% in [1]; 81.1% in experiment [2]; 33.6% in experiment [3]; 56.6% in experiment [4]; -28.1% (active) in experiment [5]; 63.3% in [6]. In addition, the growth in [7] is 31.8%; in experiment [8], 2.81% (active); in experiment [9], 28%; in [10], 33.6%; in [11] it was 23.9%; in [12], 51.6%. Besides, the growth in experiment [13] was 6.63% (active); in experiment [14], -10.6% (active); in experiment [15], 35.1%; in experiment [16], -64.6% (active); in experiment [17], -77.3% (active); in experiment [18] it was 57.5%.
With `CCOc1ccc2nc(-c3cccc(OCC(=O)NC(C)C)c3)nc(Nc3ccc(-c4cn[nH]c4)cc3)c2c1`, the growth in experiment [1] is 11.3%; in experiment [2], 38.8%; in experiment [3] it was -8.36% (active); in [4] it was -36.3% (active); in experiment [5], -37.9% (active); in experiment [6], -27.9% (active). For the same molecule, the growth is -25.3% (active) in experiment [7]; -34.9% (active) in experiment [8]; -12.5% (active) in experiment [9]; 4.3% (active) in experiment [10]; -17.1% (active) in experiment [11]; -66% (active) in [12]. The growth in [13] was 2.7% (active); in [14] it was -43.7% (active); in experiment [15] it was 12.6%; in experiment [16], -47.4% (active); in [17], -79.6% (active); in experiment [18], -53.7% (active). In experiment [19], the growth is 11.6%.
Turning to `CN(C)c1ccc2cc(-c3ccccc3F)c(N)nc2c1`, the growth was 21.4% in experiment [1]; 59.3% in experiment [2]; 55.1% in experiment [3]; 37.4% in [4]; 15.9% in experiment [5]; 32.3% in experiment [6]. The growth was -1.23% (active) in experiment [7]; 22.1% in experiment [8]; 34% in experiment [9]; 17.1% in experiment [10]; 13.5% in experiment [11]; -22.1% (active) in experiment [12]. Besides, the growth in [13] was 64.7%; in experiment [14], 19.1%; in experiment [15] it was 45.1%; in experiment [16] it was 0.224% (active); in experiment [17], -16.4% (active); in experiment [18], 45.7%.
`CN1C(=O)CCC(N2C(=O)c3cccc(NCCOCCOCCNC(=O)c4cc5c(o4)C(=O)c4ccccc4C5=O)c3C2=O)C1=O` (stereo not drawn): the growth in [1] was -52.7% (active); in [2], -72.1% (active); in experiment [3] it was -93% (active); in experiment [4] it was -59.1% (active); in experiment [5], -73.1% (active); in experiment [6], 65%. Moreover, the growth in experiment [7] is -35% (active); in experiment [8] it was -45% (active); in experiment [9], 8.13% (active); in [10], -95.3% (active); in experiment [11], 10.5%; in experiment [12] it was -97.4% (active). Also, the growth is -3.68% (active) in [13]; -34.6% (active) in experiment [14]; -0.714% (active) in experiment [15]; -88.1% (active) in [16]; -80.4% (active) in [17]; -85.1% (active) in experiment [18].
